Source: PubChem (several laboratories)
A selection: hits, their analogues and other compounds. The true share with any hit is near 3.8%.
Gli-Sufu block – antagonists of Gli-Sufu signaling | Sufu-KO-LIGHT fibroblasts, Gli luciferase reporter luminescence | inhibition, % at 5 µM | 340,000 compounds, 0.74% hits;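 active = inhibition above about 55%, limit read from the data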
Mdm2 MdmX PPI – human Mdm2/MdmX binding inhibition. O15151+Q00987. SaOS-2 split-luciferase Mdm2/MdmX complementation, luminescence. inhibition, % at 8 µM. 330,000 compounds, 3% hits. AID 485346;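 active = inhibition of at least 50% at 8 µM in the primary screen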
Target sequence (O15151 whole entry, looked up): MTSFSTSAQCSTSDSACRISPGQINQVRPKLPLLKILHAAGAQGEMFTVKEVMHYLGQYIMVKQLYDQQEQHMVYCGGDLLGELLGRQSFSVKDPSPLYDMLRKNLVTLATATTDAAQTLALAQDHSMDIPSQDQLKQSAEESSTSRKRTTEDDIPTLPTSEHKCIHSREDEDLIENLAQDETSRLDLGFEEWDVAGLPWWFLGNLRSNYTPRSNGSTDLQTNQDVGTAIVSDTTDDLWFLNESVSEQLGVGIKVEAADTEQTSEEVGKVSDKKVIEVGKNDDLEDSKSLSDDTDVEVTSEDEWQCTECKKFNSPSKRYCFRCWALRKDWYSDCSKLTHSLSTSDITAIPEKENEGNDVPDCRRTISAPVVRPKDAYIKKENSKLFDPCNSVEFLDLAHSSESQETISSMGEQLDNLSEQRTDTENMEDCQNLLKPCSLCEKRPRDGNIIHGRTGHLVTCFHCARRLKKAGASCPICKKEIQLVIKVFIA
Target sequence (Q00987 whole entry, looked up): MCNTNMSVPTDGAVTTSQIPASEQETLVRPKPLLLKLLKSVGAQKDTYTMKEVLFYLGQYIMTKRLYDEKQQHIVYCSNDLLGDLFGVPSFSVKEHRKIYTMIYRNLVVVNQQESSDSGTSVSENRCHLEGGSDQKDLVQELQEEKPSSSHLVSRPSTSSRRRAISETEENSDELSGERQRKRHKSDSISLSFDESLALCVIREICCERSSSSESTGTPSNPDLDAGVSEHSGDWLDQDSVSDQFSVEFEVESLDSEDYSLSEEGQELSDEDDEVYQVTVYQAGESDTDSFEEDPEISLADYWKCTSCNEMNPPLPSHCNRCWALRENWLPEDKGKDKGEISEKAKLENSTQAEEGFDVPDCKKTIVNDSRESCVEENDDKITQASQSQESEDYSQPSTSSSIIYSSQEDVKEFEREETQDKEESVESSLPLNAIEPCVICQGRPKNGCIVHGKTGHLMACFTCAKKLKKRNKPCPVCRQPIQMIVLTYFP
697 NFkB inh – lowers PMA/ionomycin-induced NF-kB signal in 697 B cells; 697 B-cell NF-kB luciferase reporter, 16 h; inhibition, % at 4 µM; 330,000 compounds, 0.33% hits; AID 435022; in the data active = inhibition above about 35%
Jurkat NFkB inh – inhibitors of the PMA/ionomycin-induced NF-kB reporter in Jurkat cells | 330,000 compounds, 0.53% hits | inhibition, % at 4 µM | PMA/ionomycin-induced NF-kB luciferase reporter, luminescence; in the data active = inhibition above about 50%
Shn3 3UTR inh – reduces Shn3 3'UTR luciferase signal in osteoblasts; Clone20 osteoblast Shn3 3'UTR firefly luciferase, 24 h; AID 588674; 360,000 compounds, 0.52% hits; inhibition, % at 12.5 µM;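 active = mean inhibition of at least 75% with every replicate also reaching 75%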
Mdm2-MdmX conf – human Mdm2/MdmX binding inhibition, confirmed; shares compounds with Mdm2 MdmX PPI; 10,000 compounds, 55% hits; luminescent assay; inhibition, % at 8 µM; in the data active = inhibition above about 40%
Full FLuc ctr – inhibits full-length luciferase, flagging false Mdm2/MdmX hits; inhibition, % at 8 µM; 6,200 compounds, 77% hits; SaOS-2 full-length luciferase counterscreen, luminescence; shares compounds with Mdm2 MdmX PPI;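 active = mean inhibition at 8 µM reaching about 37%, which flags the compound as non-specific, limit read from the data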;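 also: p53-null SaOS-2 cells with luciferase driven by a doxycycline-inducible promoter; compound on cells about two nights before reading with doxycycline added after day one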
Of the large screens only hits and unclear results are named; the others gave an inactive call (follow-up assays come after a bar, where shown); ! = repeats disagree.

O=S(=O)(Nc1nc2ccccc2nc1NCc1ccco1)c1ccc(Cl)cc1	none
CCOC(=O)c1sc(NC(=O)CSc2nc3c(cc2C#N)CCCCC3)c(C#N)c1C	Mdm2 MdmX PPI 72 | Mdm2-MdmX conf inactive
CCOC(=O)N1CCN(C2CCCN(C(=O)c3cccc(Cl)c3)C2)CC1 (stereo not given)	none
Cc1ccc(C)c(C(=O)Cn2ncc(Cl)c(Cl)c2=O)c1	Mdm2 MdmX PPI 97 | Mdm2-MdmX conf 84 | Full FLuc ctr inactive
CCc1ccc2[nH]c(=O)c(-c3ccccc3)c(O)c2c1	none
O=C(COC(=O)c1c2c(nc3ccccc13)CCN(Cc1ccccc1)C2)Nc1c(F)cccc1F	Mdm2 MdmX PPI 72 | Mdm2-MdmX conf 68 | Full FLuc ctr 76
Cc1ccc(NC(=O)Cc2cc(C(=O)O)c3ccccc3n2)c(C)c1	Mdm2 MdmX PPI 82 | Mdm2-MdmX conf 59 | Full FLuc ctr 40
COc1cc2c(cc1OC)[C@@H](NC(=O)COc1ccccc1)[C@H](OCc1ccccc1)C2	none (no result: Jurkat NFkB inh)
Cc1nn(-c2ccccc2)c(Cl)c1C(=O)N1CCN(c2ncnc3c2cnn3-c2ccccc2)CC1	Mdm2 MdmX PPI 97.0 | Mdm2-MdmX conf 88.5 | Full FLuc ctr 58.5
Clc1ccc(SCc2cc(-c3ccccc3)on2)cc1	none
CC(C)OC(=O)c1cc2c(ccn2C)n1CC(=O)N(Cc1ccccc1)c1ccc(F)cc1	Mdm2 MdmX PPI 79.5 | Mdm2-MdmX conf 55.7 | Full FLuc ctr 75.8
COc1ccc(NC(=S)Nc2cccc(C(F)(F)F)c2)c(C)c1	none
CCN1CCc2c(sc(NC(=O)c3ccc(S(=O)(=O)N4CCCC4)cc3)c2C(=O)NC)C1	Mdm2 MdmX PPI 83 | Mdm2-MdmX conf inactive
COc1cc2nc(SCc3c(C)noc3C)n(CCC3=CCCCC3)c(=O)c2cc1OC	Mdm2 MdmX PPI 87.0 | Mdm2-MdmX conf 52.4 | Full FLuc ctr 49.6
Cc1cccc(Cn2ncc(Cl)c(Cl)c2=O)c1	Mdm2 MdmX PPI 100 | Mdm2-MdmX conf 84 | Full FLuc ctr 51
COC(=O)c1c(NC(=O)c2nc3ccccc3s2)sc2c1CC(C)(C)NC2(C)C	Mdm2 MdmX PPI 97.6 | Mdm2-MdmX conf 63.5 | Full FLuc ctr 53.4
O=C(Nc1ccc(Cl)cc1)c1cc2c(cc1O)[nH]c1ccccc12	Mdm2 MdmX PPI 97.3 | Mdm2-MdmX conf 92.7 | Full FLuc ctr 58.5
COCCN=C1N[C@@H](c2cccc(C(F)(F)F)c2)C(C(=O)OC)=C(C)N1Cc1ccccc1	none
COc1ccc(N/N=C(/C)c2cnnc(-c3ccccc3)n2)cc1	Mdm2 MdmX PPI 79 | Mdm2-MdmX conf inactive
CC1Nc2ncnc(N3CCc4ccccc4C3)c2N(Cc2ccc(Cl)cc2)C1=O (stereo not given)	none
CNC[C@H](CC1CCCCC1)NC[C@H](CO)NCC1(c2ccccc2)CC1	Mdm2 MdmX PPI 85.8 | Mdm2-MdmX conf 57.8 | Full FLuc ctr 44.6
Cn1c(SCC(=O)NNC(=O)c2ccccc2)nnc1C(F)(F)F	none
CC(C)c1c(C(=O)N/N=C/c2ccc(OCc3ccccc3)cc2)nnn1-c1nonc1N	none
N#CCSc1nc2c(cc1C#N)CCCC2	none
Cc1ccc(C(=O)/C=C/Nc2ccccn2)cc1	Mdm2 MdmX PPI 55 | Mdm2-MdmX conf inactive
N#C/C(=N\Nc1ccccc1Cl)C(=O)c1ccccc1	none
COc1ccc(C)cc1Nc1n[n+](-c2ccccc2)c(-c2c(Cl)cccc2Cl)s1	Mdm2 MdmX PPI 95 (no result: Shn3 3UTR inh) | Mdm2-MdmX conf 89 | Full FLuc ctr 55
COc1cc(-c2onc3ccc(Br)cc23)cc(OC)c1OC	Mdm2 MdmX PPI 50 | Mdm2-MdmX conf 52 | Full FLuc ctr 60
O=C(C[C@@H]1C/C=C\C[C@H](Cc2ccc(F)cc2)C(=O)OCCNC1=O)NCCO	none
COCCn1c(SCc2nc3ccccc3c(=O)[nH]2)nc2ccccc2c1=O	none
C=C(C(=O)c1ccccc1)C(CC(=O)c1ccccc1)c1ccccc1 (stereo not given)	Mdm2 MdmX PPI 100.8, Shn3 3UTR inh 88.7 | Mdm2-MdmX conf 98.8 | Full FLuc ctr 55.1
CC1(C(=O)NS(=O)(=O)c2ccc(Cl)cc2)CCN1C(=O)c1ccccc1CCc1ccccc1 (stereo not given)	none (no result: Gli-Sufu block, Mdm2 MdmX PPI, 697 NFkB inh, Jurkat NFkB inh)
Oc1ccc(F)c2cccnc12	none
CNc1cncc(-c2cccc(NS(C)(=O)=O)c2)n1	none (no result: Gli-Sufu block, Mdm2 MdmX PPI, 697 NFkB inh, Jurkat NFkB inh)
O=C(Nc1cccs1)Nc1c(F)c(F)cc(F)c1F	none
CCOc1ccccc1CN1CCNC(=O)C1CC(=O)NCc1nc(C)cs1 (stereo not given)	none
COC(=O)[C@]1(CC(C)C)N[C@H](c2ccc(-c3ccc(C(C)=O)cc3)cc2)[C@@H]2C(=O)N(C)C(=O)[C@@H]21	none
Cc1cc(C)c(OCCCCNCc2ccccc2)c(Cl)c1	Mdm2 MdmX PPI 51 | Mdm2-MdmX conf 40 | Full FLuc ctr 68
CN(C)CCCN(C(=O)CCc1ccccc1)c1nc2ccc(Br)cc2s1	Mdm2 MdmX PPI 58 | Mdm2-MdmX conf inactive | Full FLuc ctr 52
Nc1ccccc1-c1nc2ccccc2[nH]c1=O	none
CCOc1ccc(C(=O)NC(=S)Nc2ccccn2)cc1[N+](=O)[O-]	Mdm2 MdmX PPI 87.9 | Mdm2-MdmX conf inactive
Cc1ccc2c(C)c(C(=O)N(Cc3ccc(F)cc3)C3CCS(=O)(=O)C3)oc2c1 (stereo not given)	none
COc1ccc(-n2nnnc2/C=C/Nc2cc(C(F)(F)F)ccc2OC)cc1	none
COc1ccc(C(=Cc2ccccc2[N+](=O)[O-])C(=O)O)cc1	none (no result: Mdm2 MdmX PPI, 697 NFkB inh, Jurkat NFkB inh)
Cn1nc(C(=O)Nc2cccc(S(=O)(=O)N3CCCC3)c2)c2ccccc2c1=O	Mdm2 MdmX PPI 54 | Mdm2-MdmX conf inactive
CCn1c(-c2ccccc2)c(C(=O)CCl)c2ccccc21	Mdm2 MdmX PPI 98 | Mdm2-MdmX conf inactive
CCN1C(N(C)C)=NC[C@@H]1Cc1ccccc1	none
CC[C@@]1(c2ccccc2C)C(=O)N(C(=O)OC)N1C(=O)OC	none
Cc1ccc(C)c(C2NC(=O)c3ccccc3N2)c1 (stereo not given)	Mdm2 MdmX PPI 50 | Mdm2-MdmX conf 53 | Full FLuc ctr 55
O=C(c1cc(COc2cccc(C(F)(F)F)c2)on1)N1CCC(Oc2cccnc2)CC1	none
O=S(=O)(c1ccc(-c2ccccc2)cc1)N1CCCCC1	none
